The text below walks through data of article PMC12529666, “Dysregulation of AGO2-miRNA dynamics underlies the AGO2-associated Lessel–Kreienkamp syndrome”.

The labels stand for the following.
B1: ATGCCCTA (ssRNA)
RNA 1: GAGUUCUACAGUCCGACGAUCCCAACAUGCCCUACACCUGGAAUUCUCGGGUGCCAA
RNA 2: UGGAGUGUGACAAUGGUGUUUG
DNA 1: GATCGTCGGACTGTAGAACTC
DNA 2: TTGGCACCCGAGAATTCCA
modifications: constant regions annealed to DNA blockers; guide miR-122 5' phosphate
B2: ATGCCTTG (ssRNA)
RNA 1: GAGUUCUACAGUCCGACGAUCCCAACAUGCCUUGCACCUGGAAUUCUCGGGUGCCAA
RNA 2: UGGAGUGUGACAAUGGUGUUUG
DNA 1: GATCGTCGGACTGTAGAACTC
DNA 2: TTGGCACCCGAGAATTCCA
modifications: constant regions annealed to DNA blockers; guide miR-122 5' phosphate
B3: ACATCTTG (ssRNA)
RNA 1: GAGUUCUACAGUCCGACGAUCCCAACACAUCUUGCACCUGGAAUUCUCGGGUGCCAA
RNA 2: UGGAGUGUGACAAUGGUGUUUG
DNA 1: GATCGTCGGACTGTAGAACTC
DNA 2: TTGGCACCCGAGAATTCCA
modifications: constant regions annealed to DNA blockers; guide miR-122 5' phosphate
B4: ACGCCTCG (ssRNA)
RNA 1: GAGUUCUACAGUCCGACGAUCCCAACACGCCUCGCACCUGGAAUUCUCGGGUGCCAA
RNA 2: UGGAGUGUGACAAUGGUGUUUG
DNA 1: GATCGTCGGACTGTAGAACTC
DNA 2: TTGGCACCCGAGAATTCCA
modifications: constant regions annealed to DNA blockers; guide miR-122 5' phosphate
B5: GCGCTTTG (ssRNA)
RNA 1: GAGUUCUACAGUCCGACGAUCCCAACGCGCUUUGCACCUGGAAUUCUCGGGUGCCAA
RNA 2: UGGAGUGUGACAAUGGUGUUUG
DNA 1: GATCGTCGGACTGTAGAACTC
DNA 2: TTGGCACCCGAGAATTCCA
modifications: constant regions annealed to DNA blockers; guide miR-122 5' phosphate
B6: ATACTTTG (ssRNA)
RNA 1: GAGUUCUACAGUCCGACGAUCCCAACAUACUUUGCACCUGGAAUUCUCGGGUGCCAA
RNA 2: UGGAGUGUGACAAUGGUGUUUG
DNA 1: GATCGTCGGACTGTAGAACTC
DNA 2: TTGGCACCCGAGAATTCCA
modifications: constant regions annealed to DNA blockers; guide miR-122 5' phosphate
B7: GCATCTTG (ssRNA)
RNA 1: GAGUUCUACAGUCCGACGAUCCCAACGCAUCUUGCACCUGGAAUUCUCGGGUGCCAA
RNA 2: UGGAGUGUGACAAUGGUGUUUG
DNA 1: GATCGTCGGACTGTAGAACTC
DNA 2: TTGGCACCCGAGAATTCCA
modifications: constant regions annealed to DNA blockers; guide miR-122 5' phosphate
B8: ATACTCTA (ssRNA)
RNA 1: GAGUUCUACAGUCCGACGAUCCCAACAUACUCUACACCUGGAAUUCUCGGGUGCCAA
RNA 2: UGGAGUGUGACAAUGGUGUUUG
DNA 1: GATCGTCGGACTGTAGAACTC
DNA 2: TTGGCACCCGAGAATTCCA
modifications: constant regions annealed to DNA blockers; guide miR-122 5' phosphate
B9: ACATCTTA (ssRNA)
RNA 1: GAGUUCUACAGUCCGACGAUCCCAACACAUCUUACACCUGGAAUUCUCGGGUGCCAA
RNA 2: UGGAGUGUGACAAUGGUGUUUG
DNA 1: GATCGTCGGACTGTAGAACTC
DNA 2: TTGGCACCCGAGAATTCCA
modifications: constant regions annealed to DNA blockers; guide miR-122 5' phosphate
B10: ATGTTTCG (ssRNA)
RNA 1: GAGUUCUACAGUCCGACGAUCCCAACAUGUUUCGCACCUGGAAUUCUCGGGUGCCAA
RNA 2: UGGAGUGUGACAAUGGUGUUUG
DNA 1: GATCGTCGGACTGTAGAACTC
DNA 2: TTGGCACCCGAGAATTCCA
modifications: constant regions annealed to DNA blockers; guide miR-122 5' phosphate
B11: ATGCTTCG (ssRNA)
RNA 1: GAGUUCUACAGUCCGACGAUCCCAACAUGCUUCGCACCUGGAAUUCUCGGGUGCCAA
RNA 2: UGGAGUGUGACAAUGGUGUUUG
DNA 1: GATCGTCGGACTGTAGAACTC
DNA 2: TTGGCACCCGAGAATTCCA
modifications: constant regions annealed to DNA blockers; guide miR-122 5' phosphate

Sequence of AGO2 A367P (Q9UKV8 whole entry A367P/S387D/S824A/S828D/S831D/S834A): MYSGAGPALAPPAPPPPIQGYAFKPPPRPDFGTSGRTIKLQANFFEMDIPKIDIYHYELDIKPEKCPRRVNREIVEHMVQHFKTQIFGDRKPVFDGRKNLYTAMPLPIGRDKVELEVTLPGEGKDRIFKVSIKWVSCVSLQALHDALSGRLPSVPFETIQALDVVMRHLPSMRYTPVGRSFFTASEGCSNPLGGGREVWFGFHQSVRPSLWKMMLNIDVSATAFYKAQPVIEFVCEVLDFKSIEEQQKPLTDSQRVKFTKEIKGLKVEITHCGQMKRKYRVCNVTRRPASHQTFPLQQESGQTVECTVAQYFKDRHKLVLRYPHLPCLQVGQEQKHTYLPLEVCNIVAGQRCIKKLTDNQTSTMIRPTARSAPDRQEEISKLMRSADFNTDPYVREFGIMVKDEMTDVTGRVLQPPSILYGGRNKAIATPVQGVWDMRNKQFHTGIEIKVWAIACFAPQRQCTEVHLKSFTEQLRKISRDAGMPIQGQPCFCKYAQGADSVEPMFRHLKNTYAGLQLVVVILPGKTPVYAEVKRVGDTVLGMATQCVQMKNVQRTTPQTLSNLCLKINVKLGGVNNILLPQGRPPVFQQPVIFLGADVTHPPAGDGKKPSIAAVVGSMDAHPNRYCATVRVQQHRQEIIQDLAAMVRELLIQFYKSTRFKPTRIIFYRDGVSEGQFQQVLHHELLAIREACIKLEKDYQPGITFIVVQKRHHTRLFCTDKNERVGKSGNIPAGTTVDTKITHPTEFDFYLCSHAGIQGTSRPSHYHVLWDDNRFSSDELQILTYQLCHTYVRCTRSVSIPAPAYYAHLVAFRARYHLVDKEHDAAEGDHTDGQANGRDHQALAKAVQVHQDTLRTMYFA
Sequence of AGO2 L192P (Q9UKV8 whole entry L192P/S387D/S824A/S828D/S831D/S834A): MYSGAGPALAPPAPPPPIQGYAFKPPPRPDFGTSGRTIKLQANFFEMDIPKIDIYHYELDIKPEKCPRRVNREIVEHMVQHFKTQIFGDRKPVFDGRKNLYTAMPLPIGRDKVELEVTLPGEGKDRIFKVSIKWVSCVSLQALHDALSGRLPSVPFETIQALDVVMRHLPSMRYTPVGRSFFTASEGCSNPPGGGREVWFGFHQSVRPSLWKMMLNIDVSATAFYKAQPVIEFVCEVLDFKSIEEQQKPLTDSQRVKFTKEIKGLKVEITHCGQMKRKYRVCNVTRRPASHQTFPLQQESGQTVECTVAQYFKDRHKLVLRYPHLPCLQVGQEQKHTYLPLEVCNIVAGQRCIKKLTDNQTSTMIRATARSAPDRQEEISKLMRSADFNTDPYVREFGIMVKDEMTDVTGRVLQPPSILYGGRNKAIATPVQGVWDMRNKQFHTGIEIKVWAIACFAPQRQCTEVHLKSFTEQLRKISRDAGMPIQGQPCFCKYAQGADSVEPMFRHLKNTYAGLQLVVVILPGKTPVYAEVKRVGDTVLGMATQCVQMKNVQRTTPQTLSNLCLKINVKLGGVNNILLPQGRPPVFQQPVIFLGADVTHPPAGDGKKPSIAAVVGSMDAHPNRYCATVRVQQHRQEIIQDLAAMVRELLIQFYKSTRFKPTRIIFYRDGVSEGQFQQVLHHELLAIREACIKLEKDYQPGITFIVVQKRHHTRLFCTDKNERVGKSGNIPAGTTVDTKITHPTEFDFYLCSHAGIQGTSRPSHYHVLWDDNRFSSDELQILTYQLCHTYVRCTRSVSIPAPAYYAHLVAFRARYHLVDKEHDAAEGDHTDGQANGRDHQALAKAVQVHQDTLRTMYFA
Sequence of AGO2 F182del (Q9UKV8 other isoform, or with tags, fused parts or gaps S387D;S824A;S828D;S831D;S834A;del182-182): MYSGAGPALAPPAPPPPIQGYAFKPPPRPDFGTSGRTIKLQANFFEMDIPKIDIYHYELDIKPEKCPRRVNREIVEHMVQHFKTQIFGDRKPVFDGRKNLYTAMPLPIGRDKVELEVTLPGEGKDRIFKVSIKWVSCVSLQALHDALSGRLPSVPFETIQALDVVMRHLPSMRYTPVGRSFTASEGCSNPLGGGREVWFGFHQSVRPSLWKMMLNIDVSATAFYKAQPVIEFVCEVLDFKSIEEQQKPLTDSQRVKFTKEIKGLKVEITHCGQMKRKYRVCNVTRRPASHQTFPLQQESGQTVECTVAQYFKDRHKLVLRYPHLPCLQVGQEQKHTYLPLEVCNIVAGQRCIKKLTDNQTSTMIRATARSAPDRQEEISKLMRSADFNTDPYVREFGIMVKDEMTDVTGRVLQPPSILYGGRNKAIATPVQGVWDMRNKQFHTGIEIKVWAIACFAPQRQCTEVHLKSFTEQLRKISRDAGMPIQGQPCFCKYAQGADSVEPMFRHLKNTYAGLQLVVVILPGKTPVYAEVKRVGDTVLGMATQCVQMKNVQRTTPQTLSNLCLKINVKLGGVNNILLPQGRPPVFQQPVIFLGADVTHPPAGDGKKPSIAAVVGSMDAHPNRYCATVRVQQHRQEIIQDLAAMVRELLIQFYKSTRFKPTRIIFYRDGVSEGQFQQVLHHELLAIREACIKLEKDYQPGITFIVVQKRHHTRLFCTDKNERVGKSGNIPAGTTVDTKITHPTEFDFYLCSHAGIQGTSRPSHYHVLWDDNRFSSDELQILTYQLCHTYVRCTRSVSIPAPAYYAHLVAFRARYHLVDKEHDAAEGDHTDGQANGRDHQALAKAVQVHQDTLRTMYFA

One test addresses AGO2 L192P (Homo sapiens, UniProt Q9UKV8 1-859, L192P;S387D;S824A;S828D;S831D;S834A). In words: RNA Bind-n-Seq (nitrocellulose filter binding and sequencing); miR-122 guide loaded in AGO2; 60 min incubation; 30 mM Tris pH 8.0, 100 mM potassium acetate, 2 mM magnesium acetate, 0.5 mM TCEP, 0.005% NP-40, 0.01 mg/ml yeast tRNA; 3 nM AGO2-miR-122, 100 nM RNA library; 60; high values mean tight binding. As to conditions: protein: recombinant; tags: His6 (N-terminal, pFastBac HTA). Put shortly: (§1)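 His-tagged AGO2 was expressed in Sf9 insect cells by baculovirus, loaded with a synthetic guide RNA, and purified by Ni-NTA and a biotinylated capture oligo. Bound RNA was extracted, reverse-transcribed, barcode-amplified and Illumina-sequenced. Fold enrichment is each sequence's read fraction divided by its input-library read fraction.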
Take B1: the binding signal is 0.457 fold enrichment over input.
For B2, the binding signal was 0.356 fold enrichment over input.
With B3, the binding signal was 0.386 fold enrichment over input.
For B4, the binding signal was 0.351 fold enrichment over input.
With B5, the binding signal was 0.333 fold enrichment over input.
As to B6, the binding signal was 0.38 fold enrichment over input.
On the same count and under the same terms, as for B7, the figure is 0.349 fold enrichment over input; as for B8, 0.437 fold enrichment over input.
Same read-out and setting: with B9 the figure was 0.519 fold enrichment over input; with B10, 0.353 fold enrichment over input; with B11, 0.336 fold enrichment over input.

The next test concerns the target AGO2 A367P (Homo sapiens, UniProt Q9UKV8 1-859, A367P;S387D;S824A;S828D;S831D;S834A). Described as above. To be noted: protein: recombinant; tags: His6 (N-terminal, pFastBac HTA). The gist of the method:
as §1
As to B1, the binding signal is 0.166 fold enrichment over input.
B2: the binding signal was 0.131 fold enrichment over input.
Same read-out and setting: as for B3, the figure is 0.135 fold enrichment over input.
In the case of B4, the binding signal is 0.15 fold enrichment over input.
As for B5, the binding signal was 0.137 fold enrichment over input.
Regarding B6, the binding signal is 0.138 fold enrichment over input.
Same read-out and setting: with B7 the figure was 0.123 fold enrichment over input.
With B8, the binding signal was 0.187 fold enrichment over input.
As for B9, the binding signal is 0.197 fold enrichment over input.
Turning to B10, the binding signal is 0.123 fold enrichment over input.
As to B11, the binding signal is 0.127 fold enrichment over input.

For a further test, the target named is AGO2 T357M (Homo sapiens, UniProt Q9UKV8 1-859, T357M;S387D;S824A;S828D;S831D;S834A). The description is as above. To be noted: protein: recombinant; tags: His6 (N-terminal, pFastBac HTA). The gist of the method: as §1
Sequence of AGO2 T357M (Q9UKV8 whole entry T357M/S387D/S824A/S828D/S831D/S834A): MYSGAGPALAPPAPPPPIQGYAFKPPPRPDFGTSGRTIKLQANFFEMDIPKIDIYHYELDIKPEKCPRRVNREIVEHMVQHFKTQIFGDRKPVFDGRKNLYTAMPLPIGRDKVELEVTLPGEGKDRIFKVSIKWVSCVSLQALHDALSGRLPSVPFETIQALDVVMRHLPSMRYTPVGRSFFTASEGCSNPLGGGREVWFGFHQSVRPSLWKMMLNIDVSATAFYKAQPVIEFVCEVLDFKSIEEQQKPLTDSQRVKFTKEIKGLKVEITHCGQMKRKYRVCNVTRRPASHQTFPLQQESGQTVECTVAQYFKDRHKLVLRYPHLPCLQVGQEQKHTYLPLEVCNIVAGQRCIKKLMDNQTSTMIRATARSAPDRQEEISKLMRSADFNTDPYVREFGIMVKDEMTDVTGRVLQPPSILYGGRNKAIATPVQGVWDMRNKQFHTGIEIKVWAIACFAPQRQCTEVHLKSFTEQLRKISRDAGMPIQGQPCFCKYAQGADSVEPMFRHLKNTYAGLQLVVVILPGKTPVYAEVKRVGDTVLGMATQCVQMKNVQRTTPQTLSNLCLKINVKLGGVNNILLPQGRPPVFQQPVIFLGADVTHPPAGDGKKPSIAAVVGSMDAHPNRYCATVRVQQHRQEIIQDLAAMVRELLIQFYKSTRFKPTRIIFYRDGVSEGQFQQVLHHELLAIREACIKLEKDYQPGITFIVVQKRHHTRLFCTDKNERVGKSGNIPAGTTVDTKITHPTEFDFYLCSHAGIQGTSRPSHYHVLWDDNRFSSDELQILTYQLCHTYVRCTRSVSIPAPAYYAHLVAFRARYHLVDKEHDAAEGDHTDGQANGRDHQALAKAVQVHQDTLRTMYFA
With B1, the binding signal is 0.544 fold enrichment over input.
Consider B2, for which the binding signal was 0.51 fold enrichment over input.
As to B3, the binding signal is 0.458 fold enrichment over input.
Still for that read-out and setting: with B4 the figure was 0.48 fold enrichment over input; with B5, 0.462 fold enrichment over input; with B6, 0.553 fold enrichment over input.
Take B7: the binding signal was 0.425 fold enrichment over input.
Same read-out and setting: with B8 the figure was 0.545 fold enrichment over input; with B9, 0.562 fold enrichment over input; with B10, 0.462 fold enrichment over input.
Regarding B11, the binding signal is 0.474 fold enrichment over input.

The next test has as its target AGO2 F182del (Homo sapiens, UniProt Q9UKV8 1-859, S387D;S824A;S828D;S831D;S834A;del182-182). Described as above. To be noted: protein: recombinant; tags: His6 (N-terminal, pFastBac HTA). Put shortly: as §1
Take B8: the binding signal is 0.128 fold enrichment over input.
In the case of B9, the binding signal is 0.33 fold enrichment over input.
